Test results: PubChem BioAssay (NCI)
About 79,000 compounds went through this panel and 15% of them were active in at least one assay; those are over-represented in the sample as a whole. Cut-off read from the data, not from the text of the source: active = growth inhibition above about 70%; inactive = the rest. Where a SMILES comes first, the peptide text is derived from it. The star is where a group is joined. Boc = CC(C)(C)OC(=O)*

Assays:
[1] = NCI Yeast Anticancer Drug Screen. Data for the rad50 strain (AID 155);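 note: 0% = growth of vehicle-only cultures of the same strain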; details: S. cerevisiae rad50 strain growth inhibition; at 50.0 µM; stronger effect = higher value
Summary of the method: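 Yeast carrying a defined DNA repair defect were exposed to test compounds, and growth was compared with vehicle-treated controls to give percent inhibition.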

[2] = NCI Yeast Anticancer Drug Screen. Data for the mec2-1 strain (AID 157); details: S. cerevisiae mec2-1 strain, at 50.0 µM, stronger effect = higher value
Summary of the method: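 mec2-1 yeast strain, carrying an alteration in DNA damage repair or cell cycle control, was exposed to compounds; growth inhibition was measured relative to vehicle-treated controls.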

[3] = NCI Yeast Anticancer Drug Screen. Data for the sgs1 mgt1 strain (AID 161);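 note: 0% = growth of cultures given vehicle only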; details: S. cerevisiae sgs1 mgt1 strain, at 50.0 µM, stronger effect = higher value
Summary of the method: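 Compounds are added to genetically altered yeast, and growth is compared with cultures given vehicle alone to give percent inhibition.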

[4] = NCI Yeast Anticancer Drug Screen. Data for the cln2 rad14 strain (AID 165);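 note: 0% = growth equal to vehicle treated cultures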; details: S. cerevisiae cln2 rad14 strain, at 50.0 µM, stronger effect = higher value
Summary of the method: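 Yeast carrying cln2 and rad14 alterations (cell cycle control and DNA damage repair) were exposed to compounds. Growth inhibition was measured against vehicle-treated controls.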

[5] = NCI Yeast Anticancer Drug Screen. Data for the bub3 strain (AID 167); details: S. cerevisiae bub3 mutant strain, at 50.0 µM, stronger effect = higher value
Summary of the method: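 Compounds were applied to a genetically altered yeast strain carrying a cell-cycle control defect. Growth inhibition was scored against vehicle-treated controls.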

[6] = NCI Yeast Anticancer Drug Screen. Data for the mlh1 rad18 strain (AID 175); details: S. cerevisiae mlh1 rad18 strain growth inhibition; at 50.0 µM; stronger effect = higher value
Summary of the method: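 Growth inhibition of the yeast strain was measured after compound exposure and expressed relative to vehicle-treated controls. The strain carries defined defects in DNA damage repair.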

Measured: growth inhibition

NC(=O)c1ncc[nH]c1=O
inactive: [1] -0.65% | [2] 5.35% | [3] -12.6% | [4] 1.7% | [5] 4.2% | [6] -9.15%

NC(=O)C1C2CC3C(C2)C31 (centres undefined)
inactive: [1] 2.9% | [2] 11.2% | [3] -1% | [4] -1% | [5] 3.4% | [6] 4.95%

NC(=O)c1ccc(=S)[nH]c1
inactive: [1] -8% | [2] -12.7% | [3] -7.55% | [4] -27.1% | [5] -6.1% | [6] 14.7%

CC(=O)NC1=C(N2CCC2C)C(=O)c2ccccc2C1=O (centres undefined)
inactive: [1] -2.4% | [2] 0.8% | [3] 6.15% | [4] -4.4% | [5] -43.9% | [6] -11.4%

CC(C)(O)C1COC2=C1C(=O)c1ccccc1C2=O (centres undefined)
inactive: [1] 11.8% | [2] -10.2% | [3] 24.6% | [4] 12.6% | [5] 7.2% | [6] -35.9%

CCOC(=O)c1c(N)sc2c1C(C(=O)OCC)CC2 (centres undefined)
inactive: [1] -8.95% | [2] 7.1% | [3] -8.05% | [4] -0.8% | [5] 14.8% | [6] 19.9%

C=CC1C(OC2OC(CO)C(O)C(O)C2O)OC=C(C(=O)OC)C1CC=O (centres undefined)
inactive: [1] 32.9% | [2] 11.9% | [3] 4.15% | [4] 13.4% | [5] 18.3% | [6] 32.7%

COc1ccc(CNC(=O)C2C(=O)C(=O)N(Cc3ccc(OC)c(OC)c3)C2=O)cc1OC (centres undefined)
inactive: [1] 20.8% | [2] -5.45% | [3] -0.9% | [4] 17.1% | [5] -1.25% | [6] 14.7%

Cc1noc2c1C(=O)CCC2
inactive: [1] -3.3% | [2] -5.45% | [3] 17.8% | [4] 11.2% | [5] 21.2% | [6] 7.05%

C=CCN(CC=C)c1ccccc1
inactive: [1] 24.1% | [2] 5.6% | [3] 25.4% | [4] 19.2% | [5] 14.6% | [6] 34.4%

CN(C)C(=O)C(c1ccccc1)P(=O)(c1ccccc1)c1ccccc1 (centres undefined)
inactive: [1] -7.9% | [2] -12.1% | [3] -0.9% | [4] -26.6% | [5] -21.2% | [6] -5.25%

CNC(=O)n1c(N)nc(-c2ccccc2)c1-c1ccccc1
inactive: [1] 14.3% | [2] 4.55% | [3] 18.4% | [4] 1.7% | [5] -22.1% | [6] -46.9%

Cc1ccc2c(c1)c(C)c(C)c(=O)n2C
inactive: [1] 21.2% | [2] -8.7% | [3] -1.5% | [4] 13.2% | [5] 1.9% | [6] 10.1%

CO[C@@H]1[C@@H](O)c2ccccc2N1C(C)=O
inactive: [1] 13.4% | [2] 1.9% | [3] -4% | [4] 8.15% | [5] 3.25% | [6] 20.1%

CS(=O)(=O)CC1=Nc2nnc(CCCCCCCc3nnc4n3C(=O)C(CS(C)(=O)=O)=N4)n2C1=O
inactive: [1] -17% | [2] 5.1% | [3] 5.55% | [4] -12.1% | [5] -5.15% | [6] -7.95%

COc1cc(C2CC(C)=C(C)CC2C(=O)O)cc(OC)c1OC (centres undefined)
inactive: [1] 1.55% | [2] 22.4% | [3] 7.25% | [4] 30.1% | [5] 10.4% | [6] 19.8%

COc1cccc(C(=O)C(O)c2cccc(OC)c2OC)c1OC (centres undefined)
inactive: [1] 0.6% | [2] -5.45% | [3] 8.2% | [4] 0.15% | [5] -10.6% | [6] -42%

COc1ccccc1-c1cc(=O)c2cc(C)c(C)c(C(=O)O)c2o1
inactive: [1] 7.05% | [2] 3.95% | [3] 18.6% | [4] 29.7% | [5] 7.35% | [6] 11.8%

CCOC(=O)NN(C/C(Cl)=C/Cl)C/C(Cl)=C/Cl
inactive: [1] -2% | [2] -0.95% | [3] 0.4% | [4] -46.8% | [5] 7.35% | [6] -5.55%

CCOc1ccc(C=O)cc1OCC
inactive: [1] 0.15% | [2] -25.4% | [3] -9.3% | [4] -15.8% | [5] -2.7% | [6] -10.3%

COc1cc2c(cc1OC)C(=O)N(c1ccc(O)cc1)C2=O
inactive: [1] -8.25% | [2] -17.6% | [3] -7.8% | [4] 20.8% | [5] 12.3% | [6] 3.9%

O=C1OC(Nc2ccccc2)C(Cl)=C1Cl (centres undefined)
inactive: [1] 38.1% | [2] 13.8% | [3] 22.5% | [4] 20.3% | [5] 6.2% | [6] -0.15%

CC(=O)Nc1cc(C)c(C(=O)O)c(C)c1
inactive: [1] -26.5% | [2] -19.4% | [3] -9.35% | [4] -18.1% | [5] -24.9% | [6] -21.4%

CC(NC(=O)C(NC(=O)OC(C)(C)C)C(C)C)C(=O)N1CCCC1C(=O)O (stereo not drawn) (Boc-Val-Ala-Pro-OH; configuration not given here)
inactive: [1] -38.4% | [2] -52.5% | [3] -41% | [4] -28.7% | [5] -20.6% | [6] -38.4%

CC(=O)Nc1cc(C)cc(Br)c1
inactive: [1] -6.85% | [2] -4.1% | [3] -10.1% | [4] 9.05% | [5] 1.5% | [6] -9.55%

CC12CCC3=C(CCc4cc(O)ccc43)C1CCC2=O (centres undefined)
inactive: [1] -4.8% | [2] 9.75% | [3] 5.8% | [4] -34.5% | [5] -7.95% | [6] 4.4%

C/C(CC(=O)Nc1cc(Cl)c(Cl)cc1Cl)=N\NC(N)=O
inactive: [1] 28.8% | [2] 11.7% | [3] 1.55% | [4] 24.4% | [5] 30.3% | [6] 19.4%

CCCCCCCCCCCC[Si](c1ccccc1)(c1ccccc1)c1ccccc1
inactive: [1] 9.3% | [2] 6.2% | [3] 26.1% | [4] 22.9% | [5] 1% | [6] 24.5%

O=C(NC(Cc1cnc[nH]1)C(=O)N1CCCC1)C1CCCC1 (centres undefined)
inactive: [1] -22.4% | [2] -20.4% | [3] 13.7% | [4] 6.2% | [5] 0.9% | [6] -14.3%

Nc1ccc2[nH]c(=S)sc2c1
inactive: [1] 11.2% | [2] 16.4% | [3] -7.2% | [4] -1.6% | [5] -0.65% | [6] 3.35%

Nc1scc[n+]1CCC(=O)[O-]
inactive: [1] -10.1% | [2] 0.75% | [3] 3.4% | [4] -13.2% | [5] -2.75% | [6] -15.8%

COc1cc2c(cc1OC)C(c1ccccc1CCCCl)=NCC2
inactive: [1] 6.4% | [2] -4% | [3] -25.1% | [4] 10.8% | [5] -27.5% | [6] -44.7%

CC(C)OP(=O)(OC(C)C)C1C(P(=O)(OC(C)C)OC(C)C)C(F)(F)C1(F)F (centres undefined)
inactive: [1] 11.4% | [2] 10.9% | [3] -7.35% | [4] -2.65% | [5] -2% | [6] 14.3%

COCCCn1c(-c2ccc(Cl)cc2)nn2c(=O)c3ccccc3nc2c1=O
inactive: [1] 20% | [2] -1.75% | [3] 17.2% | [4] 10.2% | [5] 13.4% | [6] 7.45%

O=c1cc(-c2ccccc2Cl)[nH]c2cc3c(cc12)OCO3
inactive: [1] 14.1% | [2] -26.3% | [3] 21.9% | [4] -6.95% | [5] 12.6% | [6] -39.8%

CN(C)Cc1c(C(O)(c2ccccc2)c2ccccc2)cc2ccccc2c1Cl
inactive: [1] -12.8% | [2] -15.3% | [3] -25.6% | [4] -3% | [5] 1.05% | [6] -10.4%

COc1ccc2c(c1)CCC1C2CCC2(C)C(=O)C(n3cnc4c(SC)ncnc43)CC12 (centres undefined)
inactive: [1] 42.3% | [2] 19.6% | [3] 58.4% | [4] 29.1% | [5] 25.2% | [6] 46.9%

NC(=S)Nc1ccccc1-c1ccccc1
inactive: [1] 36.2% | [2] 13.8% | [3] 25% | [4] -6.9% | [5] 32.5% | [6] 33.2%

CSc1nn(C)c2cc(C)c3ccccc3[n+]12
inactive: [1] 20.4% | [2] -7.8% | [3] -10.2% | [4] 7.25% | [5] 4.6% | [6] -16.4%
